According to PubChem BioAssay (NCATS):
Results filed as inconclusive are left out. A call without a number means that no potency is given here. Calls of active or inactive are those of the source. Calls come from the whole dose curve; as a rule, active = well fitted inhibition curve with a large enough effect; inconclusive = small, poorly fitted or top-dose-only effect; inactive = flat fitted curve, though single readings scatter.

Legend:
Test in all cases: qHTS profiling for inhibitors of Plasmodium falciparum proliferation (AID 504749); note: nearly all actives have a fitted effect of over 60% in size
Settings in all cases: P. falciparum in erythrocytes, SYBR Green DNA, 72 h; series mostly up to 28.7 µM
CP325 = test system: CP325
In short: (§1)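 SYBR Green fluorescence (ex 485 nm, em 535 nm) reports parasite DNA after 72 h compound exposure of infected red cells at 0.3% parasitemia, 2.5% hematocrit; signal normalized to 0.29 uM artemisinin and vehicle wells.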

CP329 = test system: CP329
In short: as §1

CP335 = test system: CP335
In short: as §1

DIV14 = test system: DIV14
In short: as §1

DIV17 = test system: DIV17
In short: as §1

DIV30 = test system: DIV30
In short: as §1

Dd2 = test system: Dd2
In short: as §1

FAB9 = test system: FAB9
In short: as §1

GB4 = test system: GB4
In short: as §1

HB3 = test system: HB3
In short: as §1

ICS = test system: ICS
In short: as §1

JCK = test system: JCK
In short: as §1

N140 = test system: N140
In short: as §1

PC15 = test system: PC15
In short: as §1

PC26 = test system: PC26
In short: as §1

DFO2036 = test system: DFO2036
In short: as §1

ECU = test system: ECU
In short: as §1

P93_24 = test system: P93_24
In short: as §1

P94_40 = test system: P94_40
In short: as §1

PAD = test system: PAD
In short: as §1
Potency is the fitted concentration of half-maximal effect.

Structure (SMILES) | Potency (CP325) | Potency (CP329) | Potency (CP335) | Potency (DIV14) | Potency (DIV17) | Potency (DIV30) | Potency (Dd2) | Potency (FAB9) | Potency (GB4) | Potency (HB3) | Potency (ICS) | Potency (JCK) | Potency (N140) | Potency (PC15) | Potency (PC26) | Potency (DFO2036) | Potency (ECU) | Potency (P93_24) | Potency (P94_40) | Potency (PAD)
C[S+](CC[C@H](N)C(=O)O)C[C@H]1O[C@@H](n2cnc3c(N)ncnc32)[C@H](O)[C@@H]1O (stereo not given in full) | inactive | inactive | inactive | inactive | inactive | inactive | inactive | inactive | inactive | inactive | inactive | inactive | 1 µM (active) | inactive | inactive |  |  |  |  | 
O=C(O)c1ccccc1Nc1cccc(C(F)(F)F)c1 | inactive | inactive | inactive |  | inactive | inactive | inactive | inactive | inactive | inactive | inactive | inactive | inactive | inactive | inactive | inactive | inactive | inactive | inactive | inactive
Cc1[nH]cnc1CN1CCc2c(c3ccccc3n2C)C1=O | inactive | inactive | inactive |  | inactive | inactive | inactive | inactive | inactive | inactive | inactive | inactive | inactive | inactive | inactive | inactive | inactive | inactive | inactive | inactive
CCCCCCCCCCCCCCCC(=O)OC(C)C | inactive | inactive | inactive | inactive | inactive | inactive | inactive |  | inactive | inactive | inactive | inactive | inactive | inactive | inactive | inactive | inactive | inactive | inactive | inactive
O=c1[nH]c2ccccc2n1CCCN1CCN(C(c2ccccc2)c2ccccc2)CC1 |  |  |  | 13.5 µM (active) | 13.5 µM (active) |  | 11.2 µM (active) | inactive | 13.5 µM (active) | inactive | 7.94 µM (active) | inactive | 11.2 µM (active) |  |  |  |  |  |  | 
CCCCCCCCCCCC(=O)[O][Sn]([CH2]CCC)([CH2]CCC)[O]C(=O)CCCCCCCCCCC | inactive | inactive | inactive | inactive | inactive | inactive | inactive | inactive | inactive | inactive |  | inactive | inactive | inactive |  | inactive | inactive | inactive | inactive | inactive
O=C(CCN1CCN(CCO)CC1)N1c2ccccc2Sc2ccc(C(F)(F)F)cc21 |  | inactive |  | 9.53 µM (active) | 9.53 µM (active) |  | 11.2 µM (active) | inactive |  |  | 11.2 µM (active) | inactive | 12.6 µM (active) |  |  |  |  | 12.6 µM (active) |  | inactive
NC(=O)C(c1ccccc1)(c1ccccc1)[C@@H]1CCN(CCc2ccc3c(c2)CCO3)C1 | inactive |  |  | 7.57 µM (active) | 10.7 µM (active) |  | 5.01 µM (active) | inactive |  | inactive | 7.08 µM (active) | inactive |  |  |  |  |  |  |  | inactive
COc1cc(CNC(=O)CCCC/C=C/C(C)C)ccc1O | inactive | inactive | inactive | inactive | inactive |  | inactive | inactive | inactive | inactive | inactive | inactive | inactive | inactive | inactive | inactive | inactive | inactive | inactive | inactive
CCCCC[C@H](O)/C=C/[C@@H]1[C@@H](C/C=C\CCCC(=O)O)[C@@H](O)C[C@H]1O | inactive | inactive |  | inactive | inactive | inactive | inactive | inactive | inactive | inactive | inactive | inactive | inactive | inactive |  | inactive | inactive | inactive | inactive | inactive
